10 compounds from PubChem BioAssay (EPA / NIEHS) can be followed below.

SMILES strings stand for the structures. Several values for one entry are separate records, joined by “and”; a condition that tells them apart may be missing. Equal values may be shown once. More than one record can exist for a structure, and the calls need not agree. Activity calls are given as the source filed them. How the source made its calls: active means hit-call score of the fitted dose curve at least 0.9, where 1 is the maximum; inactive means score below 0.9.

Assay [1] is described as follows: ATG_PBREM_CIS: Attagene CIS-FACTORIAL HepG2 Assay for human Phenobarbital-responsive Enhancer Module (PBREM) (AID 2282955). Conditions: HepG2 PBREM cis-reporter, Attagene multiplexed transcription; actives raise or lower the signal. The gist of the method:
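HepG2 cells transiently transfected with multiple cis-regulated reporter units measure endogenous transcription factor activity; 24 h compound exposure. Reporter mRNA quantified by RT-PCR, fluorescent labelling, HpaI digestion and capillary electrophoresis; bidirectional fit versus DMSO.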

The target in assay [2] is Paired box protein Pax-6 (Homo sapiens) (UniProt P26367). The experiment in a line: ATG_Pax6_CIS: Attagene CIS-FACTORIAL HepG2 Assay for human Paired Box 6 (PAX6) (AID 2282956). Particulars: HepG2 CIS-FACTORIAL PAX6 reporter transcription, RNA readout; actives raise or lower the signal. In outline: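 Transient MRTU transfection of HepG2 → compound exposure 24 h → TriZol RNA, oligo(dT) RT → PCR, 6-FAM primer extension, HpaI cut → capillary electrophoresis; activity fitted both directions against DMSO.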
Paired box protein Pax-6 (Homo sapiens), sequence (P26367 whole entry, looked up): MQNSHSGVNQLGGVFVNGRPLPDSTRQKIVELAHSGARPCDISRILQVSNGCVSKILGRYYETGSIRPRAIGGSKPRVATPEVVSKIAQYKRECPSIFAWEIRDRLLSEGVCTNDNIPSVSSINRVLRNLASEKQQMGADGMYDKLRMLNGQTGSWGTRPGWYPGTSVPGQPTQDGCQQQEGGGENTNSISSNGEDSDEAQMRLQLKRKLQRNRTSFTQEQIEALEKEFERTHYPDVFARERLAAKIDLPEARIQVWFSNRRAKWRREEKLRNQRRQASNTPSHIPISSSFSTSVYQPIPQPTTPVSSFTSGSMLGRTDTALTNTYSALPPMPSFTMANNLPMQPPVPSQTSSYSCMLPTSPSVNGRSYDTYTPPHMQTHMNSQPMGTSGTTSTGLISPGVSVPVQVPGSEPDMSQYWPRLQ

Assay [3] can be described thus: ATG_PXRE_CIS: Attagene CIS-FACTORIAL HepG2 Assay for human Pregnane X Receptor Element (PXRE) (AID 2282957). Particulars: HepG2 Attagene CIS-FACTORIAL PXRE reporter, mRNA; actives raise or lower the signal. In outline: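 HepG2 cells transiently transfected with cis-regulated multiple reporter transcription units; endogenous factor activity measured as reporter mRNA 24 h after dosing. RT-PCR, fluorescent primer extension, HpaI digestion, capillary electrophoresis; bidirectional fit versus DMSO baseline.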

The nature of assay [4]: ATG_PPRE_CIS: Attagene CIS-FACTORIAL HepG2 Assay for human Peroxisome Proliferator-activated Response Element (PPRE) (AID 2282958). Particulars: HepG2 PPRE cis-element reporter, Attagene transcription factor profiling; actives raise or lower the signal. In outline:
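HepG2 cells are transiently transfected with multiplexed cis-promoter reporter units to report endogenous PPAR activity. After 24 h dosing, reporter mRNA is read by RT-PCR and capillary electrophoresis. Fitting is bidirectional against DMSO.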

Assay [5] can be described thus: ATG_RORE_CIS: Attagene CIS-FACTORIAL HepG2 Assay for human RAR-related Orphan Receptor Element (RORE) (AID 2282959). Particulars: HepG2 Attagene cis-factorial RORE reporter, mRNA; actives raise or lower the signal. The gist of the method: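 HepG2 cells carrying transiently transfected cis-regulated reporter units; RORE-driven reporter mRNA quantified 24 h post-dosing by RT-PCR, 6-FAM primer extension, HpaI digestion and capillary electrophoresis. Bidirectional fit versus DMSO.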

The nature of assay [6]: ATG_Sox_CIS: Attagene CIS-FACTORIAL HepG2 Assay for human SRY-box transcription factor (SOX) (AID 2282960). Particulars: HepG2 Attagene cis-factorial SOX reporter, mRNA; actives raise or lower the signal. In outline:
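HepG2 cells transiently transfected with multiple cis-regulated reporter units, then dosed for 24 h. Reporter mRNA quantified by RT-PCR, fluorescent labelling, HpaI digestion and capillary electrophoresis; bidirectional fit versus DMSO.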

The target of assay [7] is Transcription factor Sp1 (Homo sapiens) (UniProt P08047). Briefly: ATG_Sp1_CIS: Attagene CIS-FACTORIAL HepG2 Assay for human Specificity Protein 1 (Sp1) (AID 2282961). Conditions: HepG2 Sp1 cis-reporter transcription, actives raise or lower the signal. The gist of the method: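 HepG2 cells transiently transfected with multiplexed cis-regulated reporter constructs, chemical exposure 24 h. Reporter mRNA quantified by RT-PCR with capillary electrophoresis; bidirectional fit relative to DMSO.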
Transcription factor Sp1 (Homo sapiens), sequence (P08047 whole entry, looked up): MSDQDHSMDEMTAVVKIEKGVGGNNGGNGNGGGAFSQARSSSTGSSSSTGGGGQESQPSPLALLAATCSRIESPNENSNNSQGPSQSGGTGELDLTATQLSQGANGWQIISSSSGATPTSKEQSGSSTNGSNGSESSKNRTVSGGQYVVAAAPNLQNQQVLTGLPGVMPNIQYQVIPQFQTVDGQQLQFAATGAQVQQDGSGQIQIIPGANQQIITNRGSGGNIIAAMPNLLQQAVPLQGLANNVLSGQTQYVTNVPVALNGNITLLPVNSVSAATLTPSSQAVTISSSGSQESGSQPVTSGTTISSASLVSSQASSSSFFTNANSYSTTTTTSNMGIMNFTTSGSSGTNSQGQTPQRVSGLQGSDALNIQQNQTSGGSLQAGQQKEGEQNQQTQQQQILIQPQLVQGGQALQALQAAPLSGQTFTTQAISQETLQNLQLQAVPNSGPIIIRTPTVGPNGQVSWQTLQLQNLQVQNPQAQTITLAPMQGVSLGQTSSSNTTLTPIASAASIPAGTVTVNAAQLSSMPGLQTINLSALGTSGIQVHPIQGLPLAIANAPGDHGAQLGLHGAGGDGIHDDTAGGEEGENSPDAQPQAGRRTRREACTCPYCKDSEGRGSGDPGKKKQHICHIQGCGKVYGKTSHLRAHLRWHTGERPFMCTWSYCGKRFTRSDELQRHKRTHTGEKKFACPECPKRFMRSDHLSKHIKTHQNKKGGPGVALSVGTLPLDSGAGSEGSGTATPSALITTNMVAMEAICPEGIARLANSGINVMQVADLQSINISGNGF

A short description of assay [8]: ATG_SREBP_CIS: Attagene CIS-FACTORIAL HepG2 Assay for human Sterol Regulatory Element Binding (SREBP) (AID 2282962). Particulars: HepG2 Attagene cis-factorial SREBP reporter, mRNA; actives raise or lower the signal. The gist of the method:
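Transfected HepG2 (cis-regulated reporter library, endogenous TFs) → compound 24 h → total RNA → oligo(dT) RT → reporter-specific PCR → FAM primer extension, HpaI cut → CE fluorescence. Fit bidirectional vs DMSO.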

The target in assay [9] is Signal transducer and activator of transcription 3 (Homo sapiens) (UniProt P40763). The experiment in a line: ATG_STAT3_CIS: Attagene CIS-FACTORIAL HepG2 Assay for human Signal Transducer and Activator of Transcription 3 (STAT3) (AID 2282963). Conditions: HepG2, Attagene cis-factorial STAT3 reporter transcription; actives raise or lower the signal. The gist of the method: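 Transcript-level reporter assay. HepG2 transient MRTU transfection, 24 h exposure, fluorescence detection after RT-PCR and CE; DMSO baseline.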
Signal transducer and activator of transcription 3 (Homo sapiens), sequence (P40763 whole entry, looked up): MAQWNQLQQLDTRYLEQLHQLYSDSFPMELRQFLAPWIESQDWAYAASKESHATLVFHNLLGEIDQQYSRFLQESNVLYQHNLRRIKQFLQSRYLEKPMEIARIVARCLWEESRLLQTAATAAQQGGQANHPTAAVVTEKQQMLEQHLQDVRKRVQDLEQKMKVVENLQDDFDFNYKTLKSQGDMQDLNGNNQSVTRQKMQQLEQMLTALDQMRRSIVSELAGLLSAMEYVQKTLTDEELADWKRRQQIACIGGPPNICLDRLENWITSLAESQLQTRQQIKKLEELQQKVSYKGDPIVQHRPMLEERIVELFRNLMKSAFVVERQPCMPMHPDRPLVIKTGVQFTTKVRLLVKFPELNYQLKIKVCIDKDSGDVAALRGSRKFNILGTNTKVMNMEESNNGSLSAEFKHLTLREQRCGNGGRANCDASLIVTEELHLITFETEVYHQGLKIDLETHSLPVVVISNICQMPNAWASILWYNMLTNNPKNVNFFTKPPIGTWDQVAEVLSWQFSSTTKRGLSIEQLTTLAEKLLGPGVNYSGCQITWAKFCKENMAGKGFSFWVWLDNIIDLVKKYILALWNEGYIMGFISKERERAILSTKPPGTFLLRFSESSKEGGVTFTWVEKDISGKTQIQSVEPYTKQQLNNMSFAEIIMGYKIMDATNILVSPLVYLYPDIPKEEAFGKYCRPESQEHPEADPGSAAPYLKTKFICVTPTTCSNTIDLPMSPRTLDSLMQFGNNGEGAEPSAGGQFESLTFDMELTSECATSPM

Assay [10] is described as follows: ATG_TA_CIS: Attagene CIS-FACTORIAL HepG2 Assay for human TA Basal Promoter (AID 2282964). Conditions: HepG2 Attagene CIS-factorial TA basal promoter reporter; actives raise or lower the signal. The gist of the method: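 Background internal-marker endpoint from a 52-component HepG2 cis-reporter panel. Cells treated 24 h; reporter transcripts quantified via RT-PCR and CE fluorescence against DMSO baseline.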

Take `Cc1cccc(N(C)C)c1`: the outcome in assay [1], in assay [2], in assay [3], in [4], in [5] and in [6] was inactive. Also, the outcome in assay [7], in assay [8], in assay [9] and in [10] was inactive.
For orientation: AC50 means the midpoint of the concentration-response curve, whichever way the signal moves. Take `C#C[C@]1(O)CC[C@H]2[C@@H]3CCc4cc(OC)ccc4[C@H]3CC[C@@]21C`: the result in assay [1], in assay [2], in assay [4], in assay [5], in [6] and in [7] was inactive. For the same compound, the call in [8], in assay [9] and in assay [10] was inactive. Besides, the AC50 in [3] was 5.32 µM (active).
With `CCCCNc1ccccc1`, the result in [1], in assay [2], in assay [4], in assay [5], in [6] and in [7] was inactive. The compound was called inactive in [8], in [9] and in assay [10]. For the same compound, in [3], the AC50 is 100 µM (active).
As for `Oc1ccc(Nc2ccccc2)cc1`, the result in assay [1], in assay [2], in [4], in [6], in assay [7] and in assay [8] was inactive. In assay [9], the outcome was inactive. Besides, the results for the half-maximal activity concentration (AC50) in assay [3], in assay [5] and in [10] were 21.9 µM (active), 74.6 µM (active) and 58.1 µM (active), respectively.
Consider `Nc1ccc([N+](=O)[O-])cc1O`, for which the result in assay [1], in assay [2], in [3], in assay [4], in assay [5] and in assay [6] was inactive. Further, the compound was classed as inactive in assay [7], in assay [8], in assay [9] and in [10].
As for `O=S(=O)(O)C(F)(F)C(F)(F)C(F)(F)C(F)(F)C(F)(F)C(F)(F)C(F)(F)F`, the result in assay [1], in assay [2], in assay [4], in [5], in assay [7] and in assay [8] was inactive. Besides, the compound was called inactive in [9] and in assay [10]. Also, the AC50 in assay [3] is 20.3 µM (active) and 19.7 µM (active); in [4] it was 61.2 µM (active); in assay [8], 150 µM (active); in assay [9], 163 µM (active); in [10] it was 159 µM (active).
In the case of `OCCCC(F)(F)C(F)(F)C(F)(F)C(F)(F)C(F)(F)C(F)(F)C(F)(F)F`, the AC50 is 150 µM (active) in assay [1]; 50 µM (active) and 41.8 µM (active) in assay [2]; 79.6 µM (active) in [3]; 96.5 µM (active) in assay [7]; 50 µM (active) in assay [8]; 78.9 µM (active) in assay [9]. In addition, the outcome in assay [1], in assay [3], in assay [4], in [7], in assay [8] and in assay [9] was inactive. Moreover, the call in [10] was inactive.
As to `O=C(O)C(F)(F)C(F)(F)OC(F)(F)F`, the outcome in assay [1], in assay [2], in assay [3], in assay [4], in assay [5] and in [6] was inactive. Also, the outcome in [7], in assay [8], in assay [9] and in assay [10] was inactive.
As to `O=C(O)C(F)(OC(F)(F)C(F)(OC(F)(F)C(F)(OC(F)(F)C(F)(F)C(F)(F)F)C(F)(F)F)C(F)(F)F)C(F)(F)F` (stereo not given), the result in [1], in assay [2], in [3], in assay [4], in assay [7] and in assay [8] was inactive. The compound was classed as inactive in assay [9] and in assay [10]. Moreover, the AC50 in assay [3] was 83.3 µM (active).
For `c1ccc(B(c2ccccc2)c2ccccc2)cc1`, the result in assay [1], in [2], in assay [4], in assay [6], in assay [7] and in assay [8] was inactive. Further, the call in [9] and in [10] was inactive. Besides, the AC50 in assay [3] is 5.22 µM (active); in assay [5], 71.5 µM (active).
